Screens from PubChem BioAssay.
The list is not random: actives were taken first. Their share in the collection is about 5.3%.
PNC assembly inh = High Content Assay for Compounds that inhibit the Assembly of the Perinucleolar Compartment; PC3M PTB-GFP, PNC prevalence imaging, 16 h; active compounds read low; activity change (PNC), negative = inhibition, % at 10 µM; 3.1% of 140,000 active;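 active = readout at or below -70, meaning at least 70% loss of cells showing the perinucleolar compartment, a nuclear body marking cancer cells; inconclusive = readout between -30 and a set limit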;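 note: plate controls were DMSO wells for no effect and camptothecin positive control wells for full effect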
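Compounds are pinned in duplicate onto adhered PC3M cells stably expressing GFP-tagged PTB and incubated 16 h at 37 C. Cells are then fixed, nuclei stained with Hoechst, and PNC-positive cells counted.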
IMPase cell inh = qHTS Assay for Identifying the Cell-Membrane Permeable IMPase Inhibitors. CHO-M1 cells, IP1 accumulation, HTRF TR-FRET ratio. Inositol monophosphatase 1 (Rattus norvegicus), P97697. 120,000 tested, under 10 active. AID 901, 2007. inhibition (IP1 accumulation), % at 46.1 µM; active = well fitted curve in the direction sought with a large enough effect in the signal ratio, not every such curve was filed as active; inconclusive = small, poorly fitted or top-dose-only effect, or a change in a side signal; inactive = no such curve, though single readings can be large or run the other way; the % refers to the signal ratio;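 note: cells stimulated with carbachol in lithium chloride buffer; plate controls were DMSO basal wells for no effect and reference inhibitor wells for full effect; higher means more IMPase inhibition seen as more IP1 and lower FRET ratio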
Target sequence (P97697 whole entry, looked up): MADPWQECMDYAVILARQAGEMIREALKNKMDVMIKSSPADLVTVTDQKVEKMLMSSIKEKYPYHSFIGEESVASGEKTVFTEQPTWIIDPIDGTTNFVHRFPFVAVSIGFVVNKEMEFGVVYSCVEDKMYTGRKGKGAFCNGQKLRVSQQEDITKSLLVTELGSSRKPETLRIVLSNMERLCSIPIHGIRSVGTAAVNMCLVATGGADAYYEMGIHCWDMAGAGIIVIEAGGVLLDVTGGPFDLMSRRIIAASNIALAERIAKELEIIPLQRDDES
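Elevated IP1 in lysates lowers TR-FRET signal (665/620 ratio and 620 channel reported). Cells were CHO-M1, given carbachol (50 uM as added) plus 50mM LiCl, pH 7.4, 30 min, 37C; compounds titrated up to 46 uM; AC50 by Hill equation.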
ALOX15B inhib = qHTS Assay for Inhibitors of 15-hLO-2 (15-human lipoxygenase 2); 0.56% of 110,000 active; purified 15hLO-2, xylenol orange hydroperoxide absorbance; Polyunsaturated fatty acid lipoxygenase ALOX15B (Homo sapiens), O15296; Potency, µM (doses to about 57.1 µM), inactives show top-dose activity change, negative = inhibition, actives largely listed as inhibitors; AID 881, 2007; note: potency is the fitted concentration of half-maximal effect; nearly all actives have a fitted effect of over 60% in size
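Screening format was qHTS against 50 nM purified 15hLO-2 in Hepes pH 7.5 with detergent. Activity follows hydroperoxide formation from 45 uM arachidonic acid, measured as 573:405 nm absorbance ratio of the ferric-xylenol orange complex.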
HPGD block = qHTS Assay for Inhibitors of HPGD (15-Hydroxyprostaglandin Dehydrogenase); 15-hydroxyprostaglandin dehydrogenase [NAD(+)] (Homo sapiens), P15428; purified HPGD, NADH fluorescence kinetic, PGE2 substrate; Potency, µM, for the others: at the top dose activity change, negative = inhibition, hits mostly inhibitors; 4.3% of 150,000 active; active = well fitted inhibition curve with a large enough effect, not every such curve was filed as active; inconclusive = small, poorly fitted or top-dose-only effect, or another doubt; inactive = no such curve, though single readings can be large or run the other way; note: potency is the fitted concentration of half-maximal effect
Target sequence (P15428 whole entry, looked up): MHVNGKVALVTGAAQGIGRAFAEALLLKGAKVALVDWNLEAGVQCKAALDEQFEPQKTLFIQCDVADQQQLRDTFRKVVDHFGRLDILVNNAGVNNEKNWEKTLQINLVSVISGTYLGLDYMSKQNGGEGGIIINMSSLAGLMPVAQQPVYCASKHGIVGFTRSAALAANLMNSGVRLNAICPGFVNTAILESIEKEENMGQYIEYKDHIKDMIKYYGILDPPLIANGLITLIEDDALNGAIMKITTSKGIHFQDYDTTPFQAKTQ
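NADH formation kinetics: reaction with 30 uM PGE2 and 1 mM NAD+ (final), 20 nM enzyme, Tris-HCl pH 8 with Tween 20, after 15 min compound preincubation at room temperature. Fluorescence change, last versus first of five reads.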
IMPase Li cell = qHTS Assay for Identifying the Cell-Membrane Permeable IMPase Inhibitors: Potentiation with Lithium; AID 1457, 2008; Potency, µM (highest dose often 59.4 µM), inactives show top-dose activity, negative = IMPase inhibition, most hits filed as inhibitors; 0.35% of 210,000 active; CHO-M1 cells, IP1 TR-FRET (IP-One), carbachol + lithium;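 note: IP1 builds up when IMPase is blocked and the TR-FRET signal falls; potency is the fitted concentration of half-maximal effect; plate controls were basal vehicle for no effect and high inhibitor control for full effect; nearly all actives have a fitted effect of over 50% in size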
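CHO cells stably expressing M1 receptor (2000/well, cultured 16–30 h) treated 30 min at 37C with compound plus low lithium. Cytosolic IP1 by TR-FRET (665/620 ratio and 620 channel) after 10 min lysis; AC50 by Hill fit.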
ALOX12 inhib = qHTS Assay for Inhibitors of 12-hLO (12-human lipoxygenase). 0.12% of 150,000 active. Potency, µM (titrated, usually from 57.1 µM), for inactives: top-dose activity change, negative = inhibition, actives largely listed as inhibitors. Polyunsaturated fatty acid lipoxygenase ALOX12 (Homo sapiens), P18054. AID 1452, 2008. purified 12-hLO, xylenol orange hydroperoxide absorbance; note: potency is the fitted concentration of half-maximal effect; nearly all actives have a fitted effect of over 55% in size
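150 nM 12hLO, 25 mM Hepes pH 7.0 + 0.01% Triton X-100; cpd preinc 15 min RT; 40 uM arachidonic acid, 30 min RT; Fe-XO 30 min; A573/A405 ratio as read-out.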
Starred values were filed as active, the others as inactive; u = inconclusive; x = no result given; [ ] = another dose, or the depositor's remark. Unless noted, calls come from the whole dose curve; as a rule, active = well fitted curve in the direction sought with a large enough effect; inconclusive = small, poorly fitted or top-dose-only effect, or another doubt; inactive = no such curve, though single readings can be large; an effect the other way counts as inactive or inconclusive. Unless noted, % is set by controls: 0 for no effect and ±100 for the full control effect.

SMILES	PNC assembly inh	IMPase cell inh	ALOX15B inhib	HPGD block	IMPase Li cell	ALOX12 inhib
CC1CCCCC1NC(=O)CSc1nncs1 (stereo not drawn)	u	1.6	-4.6%	22.4µM*	-6.5%[38.3 µM]	-2.9%
CCCCCN(C(=O)NC(=O)Nc1ccccc1C)S(=O)(=O)c1ccccc1	-3.1	9.2	x	7.2%	5.0%	-3.8%
O=C1CC(SC(=NCc2ccc3c(c2)OCO3)Nc2ccccc2)C(=O)N1 (stereo not drawn)	-114.9*	0.1	0.6%	-2.2%	20.9%[38.3 µM]	-9.1%
COc1cc(/C=C2/SC(=S)NC2=O)ccc1OS(=O)(=O)c1ccc(C)cc1	26.2	11.9	x	10µM*	7.4%	u
Cc1cc(-c2n[nH]c(=S)n2/N=C/c2ccc(Br)s2)n[nH]1	-3.6	x	x	12.6µM*	-0.9%	-4.2%
COCCNC(=O)COC(=O)C1=Cc2ccccc2OC1	x	x	x	x	11.0%	x
O=C(C1CC12CCCC2)N1CCC(CO)(Cc2ccccc2Cl)CC1 (stereo not drawn)	x	x	x	x	11.8%	x
CC(=O)c1ccc(NC(=O)C2CCC(CNS(=O)(=O)c3cccs3)CC2)cc1 (stereo not drawn)	x	0.6	x	x	x	x
COc1cc(NC(=S)NC(=O)c2ccc(C(C)(C)C)cc2)ccc1NC(=O)c1cccs1	-115.1*	-3.7	x	-8.8%	-0.5%	10.9%
CN(C)CCCN1c2ccccc2Sc2ccc(C(F)(F)F)cc21	-114.6*	20.0[20.6 µM]	47.7%	-2.0%	34.8%	-5.4%
Cc1cccc(C)c1OCC(O)CN1CCC(CN2C(=O)c3cccc4cccc(c34)C2=O)CC1 (stereo not drawn)	u	6.4	42.3%	u	48.0%[38.3 µM]	-1.1%
COc1ccccc1N1CCN(C2CCN(C(=O)c3cccs3)CC2)CC1	-118.9*	2.6	x	7.2%	9.9%	-21.0%
CC1CCC2C(=O)N(c3ccccc3OC(=O)c3ccccc3F)C(=O)C2C1 (stereo not drawn)	x	x	x	x	3.7%	x
CCCC(=O)Nc1nc2ccc(OC)cc2s1	u	13.3	u	-17.6%	33.9%[38.3 µM]	-18.1%
CCn1cc(C(=O)Nc2ccccc2)c(=O)c2ccc(C)nc21	x	x	x	x	9.0%	x
COc1ccc(-c2c(C(C)=O)c(C)nc3sc4c(c23)NC(c2ccccc2)NC4=O)cc1 (stereo not drawn)	26.0	u	2.0%	u	u	10.5%
COc1ccccc1S(=O)(=O)CC(O)COc1ccc(C#N)cc1 (stereo not drawn)	x	x	x	x	-1.3%	x
COC(=O)c1ccc(C(NC(=O)OCc2ccccc2)/C(F)=C/[C@@H](C)C(=O)NCc2ccc(OC)c(OC)c2)cc1 (stereo partly drawn)	-118.9*	x	-23.6%	-11.2%	9.4%	-3.1%
CC(=O)N1CCN(c2nc3cc4c(cc3nc2NS(=O)(=O)c2ccccc2)OCCO4)CC1	-0.2	6.1	-24.7%	-23.3%	-7.1%[38.3 µM]	-8.4%
COC(=O)c1ccc(C#CC(NP(=O)(c2ccccc2)c2ccccc2)c2ccccc2)cc1 (stereo not drawn)	x	x	20.1%	25.1µM*	13.3%	-7.8%
Nn1c(SCC(=O)NC2CCCCC2)nnc1-c1ccccc1	u	-4.5	-1.3%	-12.6%	-14.1%[38.3 µM]	-10.7%
CC(C)CNC(=S)Nc1ccc(Oc2ccccc2)cc1	17.0	2.6	x	x	x	u
O=C(c1cc(-c2ccco2)nn1-c1cccc(Cl)c1)N1CCCCC1	u	2.1[1.84 µM]	u	1.58µM*	21.2%[38.3 µM]	-20.7%
Cc1noc(C)c1CSc1nnc(-c2ccccc2)n1Cc1ccco1	19.3	0.4	-3.0%	-10.9%	5.4%[38.3 µM]	0.8%
CCOC(=O)N1CCC(Nc2ccc(N3C(=O)C4CCCCC4C3=O)cc2[N+](=O)[O-])CC1 (stereo not drawn)	x	x	x	x	1.3%	x
SMILES	PNC assembly inh	IMPase cell inh	ALOX15B inhib	HPGD block	IMPase Li cell	ALOX12 inhib
COc1ccc(NC(=O)c2sc(=S)[nH]c2N)cc1	13.6	19.6	x	28.2µM*	47.1%[38.3 µM]	-4.6%
C=CCNC(=O)c1ccccc1NC(=O)c1ccc(Cl)c(S(=O)(=O)Nc2ccccc2)c1	32.6	-13.3	-10.8%	u	-2.0%[38.3 µM]	-8.8%
CCCCn1c(=O)c(CC(C)=O)nc2ccccc21	46.1	x	x	-10.0%	-5.0%	0.9%
NC(=O)COc1ncn(-c2ccccc2)n1	-112.1*	-2.8	3.3%	-12.0%	19.6%[38.3 µM]	3.0%
CC(C)(C)c1nn2cnnc2n(/N=C/c2cccc3ccccc23)c1=O	2.4	-1.9	x	-6.0%	-7.1%	1.7%
CCOC(=O)c1c(NC(C)=O)sc2c1CCC(C=O)=C2Sc1ccccc1	33.1	9.7	u	35.5µM*	49.8%[38.3 µM]	-11.0%
O=C(NCc1ccccc1)C1(c2cccc(F)c2)CCCC1	x	x	x	x	9.9%	x
CCn1c(CNc2ccc(C(=O)O)cc2)nc2ccccc21	-109.3*	-5.5	8.0%	-5.8%	-4.9%[38.3 µM]	-7.2%
COc1ccc(-c2nn3c(COc4ccccc4)nnc3s2)cc1OC	u	9.4	10.8%	u	2.2%[38.3 µM]	-9.7%
O=C(C1CC(=O)N(C2CCCC2)C1)N1CCC(Cc2ccccc2)CC1 (stereo not drawn)	-106.2*	-3.5	4.6%	-3.0%	3.3%[38.3 µM]	5.3%
CC(=O)Nc1ccc(OC(=O)c2ccc(Cl)cc2)cc1	-80.5*	x	x	-15.2%	-5.6%	-2.6%
Cc1cc(C)cc(NC(=O)COc2ccc(C(=S)N3CCOCC3)cc2)c1	x	x	x	x	3.2%	x
